Among the data in PubChem BioAssay are growth inhibition, inhibition and outcome values, retold here.

By inhibition is commonly meant the drop in the measured response relative to a control, in per cent.

Assay [1] is described as follows: antimalarial activity against Dd2 strain (AID 2302;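 active = growth inhibition above 50% at the single 2 µM test dose, taken to imply half-maximal potency below 2 µM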;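 note: 0% = DMSO untreated growth and 100% = chloroquine plus artemisinin killed control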). The note with it: P. falciparum Dd2 in RBCs, LDH growth readout, 72 h; at 2 µM; stronger effect = higher value.
Assay [2] is described as follows: HepG2 cytotoxicity, primary screen, cytotoxicity control for P. falciparum antimalarial project, cell-based, ATP luminescence (AID 2303;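 active = inhibition above 50%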;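 note: 0% = DMSO wells and 100% = digitonin-killed cells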). The note with it: HepG2 viability, 24-48 h, at 10 µM, stronger effect = higher value.
The target of assay [3] is L-lactate dehydrogenase (Plasmodium falciparum (isolate CDC / Honduras)) (UniProt Q27743). Put plainly: PfLDH activity inhibition – cell lysate, 3D7 strain, counter-screen for P. falciparum growth inhibition project (AID 2304).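 Note: 0% = vehicle and 100% = reference inhibitor.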 The note with it: P. falciparum 3D7 crude extract, LDH APAD/NBT absorbance; at 2 µM; stronger effect = higher value. For orientation: A counterscreen serves to expose hits that act by an unwanted route or on another target.

The nature of assay [4]: inhibition of 3D7 malaria parasite growth – strain 3D7 (AID 2306).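 Note: 0% = DMSO wells and 100% = chloroquine plus artemisinin control wells.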 The note with it: P. falciparum 3D7 erythrocytic growth, LDH absorbance, 72 h; at 2 µM; stronger effect = higher value.
Assay [5] deals with Calcium-dependent protein kinase 1 (Plasmodium falciparum (isolate 3D7)) (UniProt P62344). The assay can be described thus: PfCDPK1 kinase inhibitors, biochemical, TCAMS library (AID 1159585; cut-off not given, nearly all actives have IC50 up to about 0.98 µM;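 note: inhibitors leave more ATP so luminescence rises with inhibition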). Conditions: recombinant PfCDPK1, Kinase-Glo ATP depletion luminescence. (In general: In Kinase-Glo more light means more ATP remaining.)
For assay [6], the target named is Plasmodium falciparum protein kinase 6 (PK6, PF3D7_1337100) (UniProt Q8IDW1). Put plainly: PfPK6 kinase inhibitors, biochemical, TCAMS library (AID 1159586). Conditions: recombinant PfPK6, Kinase-Glo ATP depletion luminescence.
In assay [7] the target is Protein kinase 7 (PK7), Plasmodium falciparum 3D7 (PF3D7_0213400) (UniProt Q7YTF7). Put plainly: inhibition of Plasmodium PK7 catalytic activity – biochemical, TCAMS antimalarial set, Kinase-Glo luminescence (AID 1159587). The note with it: recombinant PfPK7, Kinase-Glo ATP depletion luminescence.
Assay [8] has as its target Calcium-dependent protein kinase 4 (Plasmodium falciparum (isolate 3D7)) (UniProt Q8IBS5). Put plainly: PfCDPK4 kinase inhibitors, biochemical, TCAMS library (AID 1159588; cut-off not given, nearly all actives have IC50 up to about 0.91 µM). Conditions: recombinant PfCDPK4, Kinase-Glo ATP depletion luminescence.

Where “and” joins values, the source holds several entries; their conditions need not be identical. Equal entries are not always repeated. For some assays here: Potency and affinity values are given separately. A structure can be active in one record and inactive in another. Calls of active or inactive are those of the source. Unless noted, the rule behind the calls is not given here.

Plasmodium falciparum protein kinase 6 (PK6, PF3D7_1337100), sequence (Q8IDW1 1-305): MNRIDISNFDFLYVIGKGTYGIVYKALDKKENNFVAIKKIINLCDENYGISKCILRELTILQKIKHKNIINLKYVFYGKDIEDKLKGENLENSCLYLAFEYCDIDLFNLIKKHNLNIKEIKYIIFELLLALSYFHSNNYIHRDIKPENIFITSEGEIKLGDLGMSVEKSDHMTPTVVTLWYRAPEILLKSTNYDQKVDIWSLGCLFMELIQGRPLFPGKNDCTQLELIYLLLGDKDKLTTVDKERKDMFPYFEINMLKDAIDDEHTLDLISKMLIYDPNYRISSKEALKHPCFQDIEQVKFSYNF
L-lactate dehydrogenase (Plasmodium falciparum (isolate CDC / Honduras)), sequence (Q27743 whole entry, looked up): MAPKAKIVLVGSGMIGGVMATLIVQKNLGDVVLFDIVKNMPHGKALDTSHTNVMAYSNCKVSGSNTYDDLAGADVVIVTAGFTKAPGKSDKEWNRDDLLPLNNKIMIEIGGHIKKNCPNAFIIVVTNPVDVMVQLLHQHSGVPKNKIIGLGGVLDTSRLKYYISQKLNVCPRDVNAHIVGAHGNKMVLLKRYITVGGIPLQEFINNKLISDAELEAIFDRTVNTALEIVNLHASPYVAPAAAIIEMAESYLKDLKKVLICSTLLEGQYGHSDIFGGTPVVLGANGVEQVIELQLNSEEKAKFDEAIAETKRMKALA
Calcium-dependent protein kinase 4 (Plasmodium falciparum (isolate 3D7)), sequence (Q8IBS5 whole entry, looked up): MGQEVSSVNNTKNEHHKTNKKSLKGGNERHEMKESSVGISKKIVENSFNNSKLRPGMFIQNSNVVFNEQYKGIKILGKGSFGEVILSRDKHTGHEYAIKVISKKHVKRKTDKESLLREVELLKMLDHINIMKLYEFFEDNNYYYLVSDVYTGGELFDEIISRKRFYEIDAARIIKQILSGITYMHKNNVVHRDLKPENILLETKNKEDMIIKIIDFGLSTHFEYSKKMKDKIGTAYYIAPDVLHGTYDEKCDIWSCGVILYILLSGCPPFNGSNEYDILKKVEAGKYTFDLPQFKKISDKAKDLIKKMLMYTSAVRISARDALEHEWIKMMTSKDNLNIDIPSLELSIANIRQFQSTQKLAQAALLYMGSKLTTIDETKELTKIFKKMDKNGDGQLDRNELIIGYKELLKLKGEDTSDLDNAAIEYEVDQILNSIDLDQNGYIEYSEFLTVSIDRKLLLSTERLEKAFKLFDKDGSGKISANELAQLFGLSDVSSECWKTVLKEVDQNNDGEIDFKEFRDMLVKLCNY
Protein kinase 7 (PK7), Plasmodium falciparum 3D7 (PF3D7_0213400), sequence (Q7YTF7 1-343): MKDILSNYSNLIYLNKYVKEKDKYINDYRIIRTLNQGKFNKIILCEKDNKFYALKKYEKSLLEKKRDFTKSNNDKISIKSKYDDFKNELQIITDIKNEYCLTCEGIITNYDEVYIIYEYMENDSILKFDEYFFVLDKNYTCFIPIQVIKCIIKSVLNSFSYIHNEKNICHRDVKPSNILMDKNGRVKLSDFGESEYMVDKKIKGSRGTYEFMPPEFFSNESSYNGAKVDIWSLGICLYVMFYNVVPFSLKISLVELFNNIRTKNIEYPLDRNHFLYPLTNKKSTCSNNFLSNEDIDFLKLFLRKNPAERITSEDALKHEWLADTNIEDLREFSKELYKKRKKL
Calcium-dependent protein kinase 1 (Plasmodium falciparum (isolate 3D7)), sequence (P62344 whole entry, looked up): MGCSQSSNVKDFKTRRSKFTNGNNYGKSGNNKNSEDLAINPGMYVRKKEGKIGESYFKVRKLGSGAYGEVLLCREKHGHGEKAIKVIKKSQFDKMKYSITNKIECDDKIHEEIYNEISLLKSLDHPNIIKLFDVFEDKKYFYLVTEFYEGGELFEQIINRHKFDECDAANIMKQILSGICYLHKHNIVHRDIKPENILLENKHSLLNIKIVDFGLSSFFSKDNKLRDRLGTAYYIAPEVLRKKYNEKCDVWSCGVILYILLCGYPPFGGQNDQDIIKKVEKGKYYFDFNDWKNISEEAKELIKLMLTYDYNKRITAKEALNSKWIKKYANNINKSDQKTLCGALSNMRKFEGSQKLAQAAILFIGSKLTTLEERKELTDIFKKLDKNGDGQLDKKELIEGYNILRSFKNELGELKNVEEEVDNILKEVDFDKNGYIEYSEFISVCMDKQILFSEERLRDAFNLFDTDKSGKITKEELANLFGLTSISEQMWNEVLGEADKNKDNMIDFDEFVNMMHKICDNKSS

`CC[C@H]1CN2CC[C@H]1C[C@H]2[C@H](O)c1cc(-c2ccc(F)cc2)nc2ccc(OC)cc12`: the growth inhibition is 98% (active) in assay [1] and 99% (active) in assay [4]. The inhibition in assay [2] is 34% (inactive); in assay [3], 5% (inactive). In addition, the result in assay [5], in assay [6], in assay [7] and in assay [8] was inactive.
In the case of `CS(=O)(=O)Nc1ccc2[nH]cc(C3CCN(CC4CCC(NC(=O)/C=C/c5ccc(Cl)c(Cl)c5)CC4)CC3)c2c1` (configuration not stated), the values for the growth inhibition in assay [1] and in assay [4] were 86% (active) and 100% (active), respectively. For the same molecule, the figures for the inhibition in assay [2] and in assay [3] were 22% (inactive) and -3% (inactive), respectively. Further, the result in assay [5], in assay [6], in assay [7] and in assay [8] was inactive.
Turning to `O=C(C=Cc1ccccc1O)N1CCC(CN2CCC(c3c[nH]c4ccccc34)CC2)CC1`, the growth inhibition is 43% (inactive) in assay [1] and 98% (active) in assay [4]. Also, the inhibition in assay [2] was 27% (inactive); in assay [3], -1% (inactive). For the same molecule, the result in assay [5], in assay [6], in assay [7] and in assay [8] was inactive.
Take `CCC1(C)CC(CCNCc2ccccc2O)(c2ccc(F)cc2)CCO1` (configuration not stated): the growth inhibition in assay [1] was 32% (inactive); in assay [4], 98% (active). Further, the inhibition in assay [2] was 20% (inactive); in assay [3], 6% (inactive). The result in assay [5], in assay [6], in assay [7] and in assay [8] was inactive.
Take `CC[C@H]1CN2CC[C@@H]1C[C@H]2[C@H](O)c1cc(-c2cccnc2)nc2ccc(OC)cc12`: the growth inhibition in assay [1] and in assay [4] was 99% (active) throughout. The inhibition in assay [2] is 20% (inactive); in assay [3], 3% (inactive). For the same molecule, the result in assay [5], in assay [6], in assay [7] and in assay [8] was inactive.
For the molecule `S=C(NCCc1ccc(Cl)cc1)NC1CCC(CN2CCC(c3c[nH]c4ccccc34)CC2)CC1` (configuration not stated), the growth inhibition was 34% (inactive) and 84% (active) in assay [1]; 100% (active) and 101% (active) in assay [4]. Moreover, the inhibition in assay [2] is 37% (inactive) and 42% (inactive); in assay [3], -2% (inactive) and -8% (inactive). Moreover, the result in assay [5], in assay [6], in assay [7] and in assay [8] was inactive.
As to `CCCCCCCc1cc(O)c2c(c1)OC(C)(C)c1ccncc1-2`, the growth inhibition in assay [1] was 52% (active); in assay [4], 95% (active). Moreover, the inhibition is -7% (inactive) in assay [2] and 0% (inactive) in assay [3]. For the same molecule, the result in assay [5], in assay [6], in assay [7] and in assay [8] was inactive.
Turning to `Oc1cccc(C2CCCN(CCc3c[nH]c4ccccc34)C2)c1` (configuration not stated), the growth inhibition in assay [1] is 40% (inactive); in assay [4], 93% (active). Besides, the inhibition was 0% (inactive) in assay [2] and 2% (inactive) in assay [3]. The outcome in assay [5], in assay [6], in assay [7] and in assay [8] was inactive.
As to `CCOC(C(=O)OCC1CCCN1C(C)C)(c1ccccc1)c1ccccc1` (configuration not stated), the growth inhibition in assay [1] is 2% (inactive); in assay [4], 98% (active). The figures for the inhibition in assay [2] and in assay [3] were -1% (inactive) and -3% (inactive), respectively. The result in assay [5], in assay [6], in assay [7] and in assay [8] was inactive.
`COC(=O)c1ccc(C[C@@H](C)NC[C@H](O)c2cccc(C(F)(F)F)c2)cc1`: the growth inhibition is 93% (active) and 87% (active) in assay [1]; 97% (active) in assay [4]. The inhibition in assay [2] was 1% (inactive) and -5% (inactive); in assay [3] it was -6% (inactive) and -2% (inactive). For the same molecule, the result in assay [5], in assay [6], in assay [7] and in assay [8] was inactive.
Take `Cc1ccc(CC(C)NCC(O)c2cccc(C#N)c2)cc1` (configuration not stated): the growth inhibition in assay [1] was 86% (active); in assay [4], 94% (active). Further, the inhibition was 2% (inactive) in assay [2] and -2% (inactive) in assay [3]. Besides, the result in assay [5], in assay [6], in assay [7] and in assay [8] was inactive.
In the case of `O=C(/C=C/c1ccc(Cl)c(Cl)c1)NC1CCC(CN2CC[C@H](c3c[nH]c4ccccc34)[C@@H](O)C2)CC1` (some centres not stated), the results for the growth inhibition in assay [1] and in assay [4] were 87% (active) and 101% (active), respectively. Besides, the figures for the inhibition in assay [2] and in assay [3] were 30% (inactive) and -7% (inactive), respectively. Further, the result in assay [5], in assay [6], in assay [7] and in assay [8] was inactive.
In the case of `O=C1c2ccccc2CCC1CCN1CC=C(c2c[nH]c3ccccc23)CC1` (configuration not stated), the growth inhibition in assay [1] was 83% (active); in assay [4], 89% (active). In addition, the inhibition in assay [2] was 5% (inactive); in assay [3], 7% (inactive). Moreover, the result in assay [5], in assay [6], in assay [7] and in assay [8] was inactive.
In the case of `CC(C)CNCc1ccc(-c2ccc(CN(C(=O)Nc3ccccc3)C3CCN(Cc4ccccc4)CC3)cc2)cc1`, the results for the growth inhibition in assay [1] and in assay [4] were 61% (active) and 101% (active), respectively. Besides, the inhibition in assay [2] was 27% (inactive); in assay [3], -4% (inactive). Also, the result in assay [5], in assay [6], in assay [7] and in assay [8] was inactive.
Take `CCCCCc1cc(O)c2c(c1)OC(C)(C)CC2C1=CCN(Cc2cnc3ccccc3c2)CC1` (configuration not stated): the growth inhibition in assay [1] and in assay [4] was 98% (active) each time. Moreover, the inhibition in assay [2] is 27% (inactive); in assay [3], 0% (inactive). The result in assay [5], in assay [6], in assay [7] and in assay [8] was inactive.
Regarding `c1ccc2c(NCCCCCCCCCNc3c4ccccc4nc4ccccc34)c3ccccc3nc2c1`, the growth inhibition is 95% (active) in assay [1] and 100% (active) in assay [4]. Moreover, the inhibition in assay [2] was 99% (active); in assay [3], -6% (inactive). Further, the outcome in assay [5], in assay [6], in assay [7] and in assay [8] was inactive.
Turning to `O=C(NCCC1CCN(CCc2c[nH]c3ccccc23)CC1)Nc1ccc(Cl)c(Cl)c1`, the growth inhibition is 5% (inactive) in assay [1] and 101% (active) in assay [4]. The inhibition is 18% (inactive) in assay [2] and -2% (inactive) in assay [3]. Besides, the outcome in assay [5], in assay [6], in assay [7] and in assay [8] was inactive.
Take `O=C(/C=C/c1cc(F)cc(C(F)(F)F)c1)N1CCC(CN2CCC(c3c[nH]c4ccccc34)CC2)CC1`: the growth inhibition in assay [1] was 74% (active); in assay [4], 101% (active). Moreover, the inhibition in assay [2] is 32% (inactive); in assay [3], 3% (inactive). The outcome in assay [5], in assay [6], in assay [7] and in assay [8] was inactive.
For `C/C=C1/CN2CC[C@H]1C[C@H]2[C@H](O)c1ccnc2ccc(OC)cc12`, the growth inhibition is 45% (inactive) in assay [1] and 99% (active) in assay [4]. For the same molecule, the inhibition was -16% (inactive) in assay [2] and 0% (inactive) in assay [3]. The result in assay [5], in assay [6], in assay [7] and in assay [8] was inactive.
